# Most compounds without a hit are left out; they make up all but 12% or so of the library.
# BAZ2B inh – inhibitors of human BAZ2B bromodomain. Potency, µM (series often up to 114 µM), usual class: inhibitors. Q9UIF8. AlphaScreen BAZ2B-H3K14Ac peptide displacement. 360,000 tested, 4.4% active; also: nearly all actives have a fitted effect of over 60% in size
#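 Inhibition is scored as reduced AlphaScreen emission. The BAZ2B/b-H3(5-23)K14Ac complex (50 nM each) in PBS pH 7.4, 0.01% Tween-20 meets compound (up to 110 uM) for 30 min at RT before bead addition.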
# Sfp PPTase inh – Sfp phosphopantetheinyl transferase inhibition; Q9F4F7; Biochemical Sfp PPTase activity, qHTS; Potency, µM, most hits filed as inhibitors; 310,000 tested, 3.5% active; AID 1490;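 also: the enzyme is Sfp with the accession as filed and its product quenches rhodamine fluorescence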
#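 With Hepes-Na pH 7.6 buffer containing 10 mM MgCl2, Sfp (15 nM) modified BHQ-2-YbbR (12.5 uM) using rhodamine-CoA (5 uM). Two reads 30 minutes apart at 525/598 nm yielded each well's rate.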
# PLK1 PBD inh – inhibitors of human PLK1 polo-box domain binding; P53350; Plk1 PBD binding of FITC phosphopeptide, fluorescence polarization; 360,000 tested, 2.8% active; Potency, µM, actives largely listed as inhibitors; also: series mostly up to about 57 µM; nearly all actives have a fitted effect of over 65% in size
# G9a block – G9a (human) methyltransferase inhibition. Q96KQ7. G9a H3K9 monomethylation, AlphaScreen, 2 h. Potency, µM (titrated, usually from 102 µM), actives largely listed as inhibitors. 350,000 tested, 8.8% active; also: nearly all actives have a fitted effect of over 75% in size
# Target sequence (Q96KQ7 913-1193 limits assumed): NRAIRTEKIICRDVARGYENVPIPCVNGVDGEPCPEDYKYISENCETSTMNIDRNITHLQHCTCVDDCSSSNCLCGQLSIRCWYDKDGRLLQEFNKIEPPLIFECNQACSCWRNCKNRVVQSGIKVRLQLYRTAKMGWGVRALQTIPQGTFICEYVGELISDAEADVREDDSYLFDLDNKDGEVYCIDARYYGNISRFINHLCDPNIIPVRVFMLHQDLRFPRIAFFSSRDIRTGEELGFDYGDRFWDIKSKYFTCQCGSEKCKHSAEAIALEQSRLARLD
#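 AlphaScreen read-out: biotin-H3K9 peptide (500 nM) methylation by 20 nM enzyme with 20 uM SAM, 2 h at room temperature after 15 min compound preincubation; anti-monomethyl H3K9 antibody plus donor/acceptor beads, 10 min dark.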
# HP1b chromo inh – inhibitors of HP1-beta chromodomain binding to methylated histone tails. 390,000 tested, 0.56% active. Potency, µM (series often up to 114 µM), most hits filed as inhibitors. AlphaScreen HP1-beta / biotin-H3K9me3 peptide binding. P83916. AID 540317; also: nearly all actives have a fitted effect of over 70% in size
# Target sequence (P83916 whole entry, looked up): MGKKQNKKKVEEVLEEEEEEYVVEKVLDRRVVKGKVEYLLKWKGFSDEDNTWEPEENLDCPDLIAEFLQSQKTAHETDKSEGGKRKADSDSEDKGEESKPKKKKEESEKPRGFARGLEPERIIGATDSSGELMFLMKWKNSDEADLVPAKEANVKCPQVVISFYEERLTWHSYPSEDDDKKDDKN
#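 Compound inhibition of the preformed complex between 50 nM HP1-beta and 50 nM biotinylated H3K9me3 peptide was read by AlphaScreen. Buffer was PBS pH 7.4 with 0.01% Tween-20. Incubations ran 30 min at room temperature, with 10 ug/mL donor/acceptor beads.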
# JMJD2A Tudor – inhibitors of human JMJD2A Tudor domain; Potency, µM (titrated, usually from 114 µM), most hits filed as inhibitors; 390,000 tested, 4.4% active; O75164; AlphaScreen JMJD2A-Tudor / H3K4me3 peptide binding; AID 504339; also: nearly all actives have a fitted effect of over 50% in size
# A number is an active result; 0 = inactive; ? = inconclusive; - = not tested or not shown; [ ] = remark or other dose. Calls follow the shape of the dose curve; as a rule, active = well fitted curve in the direction sought with a large enough effect; inconclusive = small, poorly fitted or top-dose-only effect, or another doubt; inactive = no such curve, though single readings can be large; an effect the other way counts as inactive or inconclusive.
SMILES,BAZ2B inh,Sfp PPTase inh,PLK1 PBD inh,G9a block,HP1b chromo inh,JMJD2A Tudor
CCOC(=O)c1c(NC(=O)COC(=O)CNC(=O)c2ccco2)sc(C)c1C,?,0,3.36µM,0,0,39.8µM
CC(=O)N1CCc2c(sc3c2c(=O)n(-c2ccccc2)c(=O)n3Cc2ccccc2Cl)C1,?,?,30µM,?,?,0
O=C(COc1cccc2ccccc12)N/N=C/c1ccncc1,0,0,0,0,0,0
COc1ccc(C(=O)/C=C/C(=O)N(Cc2ccc(F)cc2)C(C(=O)NC2CCCCC2)c2ccncc2)c(O)c1 (stereo unspecified),0,0,0,0,0,0
COc1ccc(-c2nc(CCl)cs2)cc1OC,0,0,?,20µM,0,?
COc1cc(C2/C(=C(/O)c3ccc(OCC(C)C)cc3)C(=O)C(=O)N2CCN(C)C)ccc1O (stereo unspecified),0,0,0,25µM,0,0
CN(c1ccc(C(=O)NCCSCc2ccco2)cc1)S(C)(=O)=O,0,35.5µM,0,0,0,0
Cc1cc(C)c2c(c1)C1C=CCC1C(C(=O)O)N2 (stereo unspecified),-,-,-,-,20µM,20µM
CCc1cccc(C)c1NC(=O)CCCn1c(=O)c2cccn2c2cccnc21,0,0,24µM,0,0,0
CC1=NN(c2ccccc2)C(=O)/C1=C\c1cn(C)c2ccccc12,3.5µM,0,0,11µM,16µM,8.9µM
Cc1ccc(-c2ccc(NC(=O)C3C4C=CC(C4)C3C(=O)O)cc2)o1 (stereo unspecified),?,2.24µM,0,15.8µM,0,0
CCOCCCNC(=O)Cc1ccc(OC)c(OC)c1,0,0,0,0,0,0
CN1CCN(CCCNC(=O)c2ccc(/C=C3\Oc4ccccc4N(Cc4ccccc4F)C3=O)cc2)CC1,0,56µM,0,?,0,0
Cc1cccc(OCCCC(=O)Nc2ccc(N3CCOCC3)cc2)c1,0,0,0,13µM,0,0
CN1CCN(S(=O)(=O)c2ccc(NC(=O)Cc3cccs3)cc2)CC1,0,0,0,0[12.7 µM],0,0
O=c1[nH]c(S)nc2sc3c(c12)CCCC3,?,45µM,?,1µM,0,25µM
COc1ccc(-c2ccc(C(=O)NCc3ccc(C(F)(F)F)cc3)c3occc23)c(C)c1,-,-,0,-,-,-
COCCSc1ccccc1C(=O)NCCc1ccccc1,0,56.2µM,0,17.8µM,0,0
Nc1cccc2c1C(=O)N(C(=O)c1cccc(S(=O)(=O)N3CCCC3)c1)C2=O,0,0,4.2µM,?,0,0
CC(Oc1cccc(Cl)c1)C(=O)NCc1ccc(S(N)(=O)=O)cc1 (stereo unspecified),0,0,19µM,-,0,?
Cc1nonc1-c1ccc2c(c1)OCO2,0,0,0,0,0,0
Cc1nnc(NC(=O)CSc2cn(CCNC(=O)c3ccccc3)c3ccccc23)s1,0,0,0,28.2µM,0,0
O=C(NCc1cccc(Cl)c1)c1ccc2nc(N3CCOCC3)sc2c1,0,0,26.7µM,-,0,0
CCCCCCCCN=C1NC(=O)CS1,0,0,?,22µM,0,0
Cn1c(N)c(C(=O)COC(=O)c2cc(-c3ccco3)nc3ccccc23)c(=O)n(Cc2ccccc2)c1=O,?,45µM,-,7.9µM,-,-
SMILES,BAZ2B inh,Sfp PPTase inh,PLK1 PBD inh,G9a block,HP1b chromo inh,JMJD2A Tudor
COc1ccc2[nH]c(C)c(CCNC(=S)Nc3ccc(F)cc3)c2c1,-,0,0,56µM,0,?
O=C(O)CCC(=O)NNc1nc(-c2ccccc2)c2cc(Cl)ccc2n1,0,0,0,0,0,0
CCOC(=O)c1cccc(Nc2cc(C)nc(C)n2)c1,0,-,-,0,0,0
COc1ccc2c(-c3ccccc3)cc(SC(C)C(N)=O)nc2c1 (stereo unspecified),0,0,?,12.6µM,0,0
Cc1cc(C)n(-c2ccc(C(=O)OCC(=O)Nc3ccccc3F)cc2)n1,-,-,0,-,0,0
CCCCSc1nnc(CNC(=O)C23CC4CC(CC(C4)C2)C3)n1Cc1ccccc1,0,0,0,?,0,0
S=C1NCCc2ccc(Cl)cc2C1c1ccccc1 (stereo unspecified),40µM,0,0,0,?,?
Cc1ccc(C(=O)C2=C(O)C(=O)N(Cc3cccnc3)C2c2cccc(Oc3ccccc3)c2)o1 (stereo unspecified),-,-,0,-,0,0
O=C1N=C(N2CCN(c3ccccc3)CC2)S/C1=C/c1ccco1,45µM,0,0,50µM,0,?
CCn1cc(C(=O)OCC(=O)Nc2cc(OC)cc(OC)c2)c(=O)c2ccc(C)nc21,0,-,-,0,0,0
CCOc1ccc(N(CC)C(=O)COc2cc(=O)n(C)c3ccccc23)cc1,0,0,0,0,0,0
CCCOc1ccc(C2C(C(=O)c3ccc(C)o3)=C(O)C(=O)N2Cc2ccco2)cc1OCC (stereo unspecified),?,0,0,-,0,?
COCCNC(=O)c1ccccc1N(Cc1ccccc1)S(=O)(=O)c1ccc(C)cc1,0,0,26.7µM,0,0,0
COc1ccc(C(=O)NC(=S)Nc2ccc(CN3CCOCC3)cc2)cc1Br,?,0,0,44.7µM,0,?
CNc1ccc(OC(F)F)cc1C(=O)c1ccccc1,?,0,0,0,0,?
O=C(CS(=O)(=O)c1cn(CC(=O)N2CCOCC2)c2ccccc12)Nc1ccccc1,-,0,0,?,0,0
O=C(CSc1ccccn1)N/N=C/c1cc([N+](=O)[O-])ccc1O,44.7µM,0,0,0[12.7 µM],0,?
CCOc1ccc(C(=O)c2ccc(OCC)c(N)c2)cc1N,0,0,0,0,0,?
C[Si](C)(C)O[Si](C)(C)C,-,0,-,0,-,-
COc1cccc(CC2(CO)CCCN(Cc3cn[nH]c3-c3cc(C)ccc3C)C2)c1 (stereo unspecified),0,0,0,-,0,0
COCCN(CC(=O)NCC1CCCO1)C(=O)CCC(=O)Nc1ccccn1 (stereo unspecified),0,0,4.7µM,0,0,?
COc1ccc(N2CCN(C(c3cccs3)C(C)NS(C)(=O)=O)CC2)cc1 (stereo unspecified),-,0,0,56µM,0,0
